The structures appear in SMILES notation. Inconclusive results are not listed. Where a call stands in place of a potency, no number is given. Calls of active or inactive are those of the source. Calls follow the shape of the full dose curve.

The results in this text go back to PubChem BioAssay (NCATS).

This test can be described thus: Primary qHTS for Huh7 cytotoxicity: counterscreen for inhibitors of MERS-S pseudotyped particle cell entry (AID 1479147). The conditions noted are these: cell viability read-out; series mostly up to 57.1 µM.
As for `Cc1cncc(CN2CCC(=C3c4ccc(Cl)cc4CCc4cccnc43)CC2)c1`, the Potency entry is “inactive”. With `CC(C)[C@H]1C(=O)N[C@@H](CCCN=C(N)N)C(=O)NCC(=O)N[C@@H](CC(=O)O)C(=O)N[C@H](Cc2ccccc2)C(=O)N1C` the entry was “inactive”; with `O=C1[C@@H]2[C@H]3CC[C@H](C3)[C@@H]2C(=O)N1C[C@@H]1CCCC[C@H]1CN1CCN(c2nsc3ccccc23)CC1`, “inactive”. For the compound `O=C(CCCN1CCC(C(=O)c2ccc(F)cc2)CC1)c1ccc(F)cc1`, the Potency entry is “inactive”. With `CC[C@@H](C(=O)[C@@H](C)[C@@H](O)[C@H](C)CCc1ccc(C)c(O)c1C(=O)O)[C@H]1O[C@](CC)([C@H]2CC[C@](O)(CC)[C@H](C)O2)C[C@@H]1C` the entry was “inactive”; with `C=CC[C@@H]1/C=C(\C)C[C@H](C)C[C@H](OC)[C@H]2O[C@@](O)(C(=O)C(=O)N3CCCC[C@H]3C(=O)O[C@H](/C(C)=C/[C@@H]3CC[C@@H](O)[C@H](OC)C3)[C@H](C)[C@@H](O)CC1=O)[C@H](C)C[C@@H]2OC`, “inactive”; with `CC(Cc1ccc(O)c(O)c1)C(C)Cc1ccc(O)c(O)c1` (stereo not drawn), “inactive”.

Consider `CCCCCCC(COC(=O)c1cccnc1)(COC(=O)c1cccnc1)COC(=O)c1cccnc1`, for which the Potency result was “inactive”. With `CC[C@@H]1/C=C(\C)C[C@H](C)C[C@H](OC)[C@H]2O[C@@](O)(C(=O)C(=O)N3CCCC[C@H]3C(=O)O[C@H](/C(C)=C/[C@@H]3CC[C@H](Cl)[C@H](OC)C3)[C@H](C)[C@@H](O)CC1=O)[C@H](C)C[C@@H]2OC` the entry was “inactive”; with `CCOC(=O)Oc1c(OC)cc(C(=O)O[C@@H]2C[C@@H]3CN4CCc5c([nH]c6cc(OC)ccc56)[C@H]4C[C@@H]3[C@H](C(=O)OC)[C@H]2OC)cc1OC`, “inactive”. To `CC(C)C[C@H]1C(=O)N2CCC[C@H]2[C@]2(O)O[C@](NC(=O)[C@@H]3C=C4c5cccc6[nH]c(Br)c(c56)CC4N(C)C3)(C(C)C)C(=O)N12` (stereo partly drawn) belongs “inactive”; to `CNS(=O)(=O)CC1CCC(N(C)c2ncnc3[nH]ccc23)CC1` (stereo not drawn), “inactive”.

As for `CC(CN(C)C)CN1c2ccccc2Sc2ccc(C(F)(F)F)cc21` (stereo not drawn), the Potency entry was “inactive”. Turning to `COc1cc2c(cc1OC)[C@H]1C[C@@H](OC(=O)[C@@H](N)C(C)C)[C@H](CC(C)C)CN1CC2`, the Potency entry was “inactive”.

Take `CC(CN1c2ccccc2Sc2cccnc21)N(C)C` (stereo not drawn): the Potency entry was “inactive”. On to `CC(=O)c1ccc2c(c1)N(CCCN1CCN(CCO)CC1)c1ccccc1S2`, for which the Potency entry was “inactive”.

Turning to `Cc1ccc(C2(O)CCN(CCCC(=O)c3ccc(F)cc3)CC2)cc1`, the Potency result is “inactive”. Take `CO[C@H]1/C=C\O[C@@]2(C)Oc3c(C)c(O)c4c(O)c(c5c(c4c3C2=O)=NC2(CCN(CC(C)C)CC2)N=5)NC(=O)/C(C)=C\C=C/[C@H](C)[C@H](O)[C@@H](C)[C@@H](O)[C@@H](C)[C@H](OC(C)=O)[C@@H]1C`: the Potency entry is “inactive”. To `[2H]C([2H])([2H])C(O)([C@@H](C)/C=C/[C@@H](C)[C@H]1CC[C@H]2/C(=C/C=C3C[C@@H](O)C[C@H](O)C3)CCC[C@]12C)C([2H])([2H])[2H]` belongs “inactive”; to `CC(C)(C)NCC(O)COc1ccccc1C1CCCC1` (stereo not drawn), “inactive”.

On to `O=C(O)c1ccc2nc(-c3cc(Cl)cc(Cl)c3)oc2c1`, for which the Potency result was “inactive”.

Consider `CCCCCCCCCC(=O)OCCN1CCN(CC/C=C2\c3ccccc3Sc3ccc(C(F)(F)F)cc32)CC1`, for which the Potency result was “inactive”. `CCC1OC(=O)[C@H](C)C(=O)[C@H](C)[C@@H](OC2O[C@H](C)C[C@H](N(C)C)[C@H]2O)[C@](C)(OC)C[C@@H](C)C(=O)[C@@H](C)[C@@H]2N(CCCCn3cnc(-c4cccnc4)c3)C(=O)O[C@]12C` (stereo partly drawn): the Potency result is “inactive”. For the compound `O=C1CSC2(CCN(CCCN3c4ccccc4Sc4ccc(Cl)cc43)CC2)N1`, the Potency entry is “inactive”. To `CC[C@@H](C)[C@H]1O[C@]2(CC[C@@H]1C)C[C@@H]1C[C@@H](C/C=C(\C)[C@@H](O[C@H]3C[C@H](OC)[C@@H](O[C@H]4C[C@H](OC)[C@@H](O)[C@H](C)O4)[C@H](C)O3)[C@@H](C)/C=C/C=C3\CO[C@@H]4[C@H](O)C(C)=C[C@@H](C(=O)O1)[C@]34O)O2` belongs “inactive”; to `Cc1cnc(C(=O)N[C@H]2CCCCC/C=C\[C@H]3C[C@@]3(C(=O)NS(=O)(=O)C3CC3)NC(=O)[C@@H]3C[C@@H](Oc4nc5ccccc5c5ccccc45)CN3C2=O)cn1`, “inactive”. For `CCCCCCCCCC(=O)NO`, the Potency entry was “inactive”.

On to `OC[C@H]1NC[C@H](O)[C@@H](O)[C@@H]1O`, for which the Potency entry is “inactive”.
